The values that follow come from PubChem BioAssay (Tox21).

SMILES strings stand for the structures. A number with no mark means an inactive call. Results filed as inconclusive are left out. Activity calls are given as the source filed them. Unless noted, the call rests on the fitted dose curve.

Assay [1] has as its target Gonadotropin-releasing hormone receptor (Homo sapiens) (UniProt P30968). The assay can be described thus: Human gonadotropin-releasing hormone receptor (GnRHR) small molecule agonists, calcium flux assay in GnRHR-HEK293 cells (AID 1920063). Further: nearly all actives have a fitted effect of over 35% in size. Further: potency means the concentration at half of the fitted maximal effect. The procedure, abridged: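 HEK293 cells stably expressing human GnRHR were dye-loaded for 1 h at 37 C. Compound was added in agonist mode and fluorescence (Ex/Em 480/540) recorded kinetically for 3 min. Fifteen concentrations, triplicates.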
In general terms: A change in cytosolic calcium serves as a functional read-out for many receptors and channels.

For assay [2], the target named is KiSS-1 receptor (Homo sapiens) (UniProt Q969F8). Kind of assay: Human kisspeptin (KISS1R) small molecule agonists, calcium flux assay in KISS1R-HEK293 cells (AID 1920064; active means well fitted activation curve with a large enough effect in the repeat runs). The procedure, abridged:
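HEK293 cells stably expressing human KISS1R were loaded with calcium dye for 1 h at 37 C, then given compound; fluorescence (Ex/Em 480/540) was read kinetically for 3 min. Fifteen concentrations, triplicate.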

Assay [3] can be described thus: G protein-coupled receptor (GPCR) small molecule agonists, calcium flux assay: HEK293 wild type cell line counter screen (AID 1920065). The procedure, abridged:
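Wild-type HEK293 cells plated 18 h, loaded with calcium dye 1 h at 37 C, then compounds added in agonist mode (ATP as positive control). Kinetic fluorescence Ex/Em 480/540 recorded 3 min at 1 sec intervals; 15 concentrations, triplicate.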

Assay [4] can be described thus: p53 small molecule agonists, cell-based qHTS assay with human liver microsomes (AID 1963577).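 Further: p53 response element beta-lactamase reporter cells with liver microsomes plus NADPH.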 The procedure, abridged: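 Steps: plate p53RE-bla cells, incubate 5 h at 37 C; add compound in DMSO; add microsomes (0.5 mg/mL final) and NADPH (0.5 mg/mL final); incubate 16 h at 37 C; add LiveBLAzer, 2 h RT; read fluorescence.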
(In general: qHTS replaces the single test concentration by a dilution series.)

Assay [5] is described as follows: p53 small molecule agonists, cell-based qHTS assay with rat liver microsomes (AID 1963578). The procedure, abridged: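 Metabolic activation is supplied by rat liver microsomes with NADPH (each 0.5 mg/mL final). p53RE-bla cells incubate with compound 16 h at 37 C; reporter activity is measured by LiveBLAzer fluorescence.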
The nature of assay [6]: p53 small molecule agonists, cell-based qHTS assay with human liver microsomes: qHTS cell viability counter screen (AID 1963579). Further: nearly all actives have a fitted effect of over 45% in size. The procedure, abridged:
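After the 460/530 nm beta-lactamase read, CellTiter-Glo was added to the same wells and luminescence measured after 30 min at room temperature, giving viability of p53RE-bla cells treated 16 h with compounds plus microsomes and NADPH.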

Assay [7] in a line: p53 small molecule agonists, cell-based qHTS assay: qHTS cell viability counter screen (AID 1963581). Further: nearly all actives have a fitted effect of over 45% in size. The procedure, abridged:
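p53RE-bla HCT-116 cells, compounds added 5 h after plating and incubated 16 h at 37 C. Cytotoxicity measured in the same wells as intracellular ATP by CellTiter-Glo luminescence after 30 min at room temperature.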

Assay [8] is described as follows: p53 small molecule agonists, cell-based qHTS assay (AID 1963582; active means well fitted activation curve with a large enough effect in the signal ratio in the repeat runs, not every such curve was filed as active; the % refers to the signal ratio). The procedure, abridged:
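p53RE-bla reporter cells, compounds added in DMSO after 5 h plating, incubated 16 h at 37 C. Beta-lactamase read via 2 h room-temperature LiveBLAzer B/G FRET substrate, fluorescence intensity.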

The target in assay [9] is 5-hydroxytryptamine receptor 2A (Homo sapiens) (UniProt P28223). Kind of assay: 5-hydroxytryptamine receptor 2A (HTR2A) small molecule agonists, cell-based qHTS assay (AID 1963587). Further: nearly all actives have a fitted effect of over 30% in size. Further: potency means the concentration at half of the fitted maximal effect. The procedure, abridged:
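HTR2A-CHO cells, plated 18 h at 37 C/5% CO2, dye-loaded 1 h at 37 C; compounds in DMSO added by pin tool (agonist mode). Intracellular calcium flux read as kinetic fluorescence on FDSS over 2 min at 1 s intervals.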

For assay [10], the target named is Muscarinic acetylcholine receptor M1 (Homo sapiens) (UniProt P11229). The assay can be described thus: Cholinergic receptor muscarinic 1 (CHRM1) small molecule antagonists, cell-based qHTS assay (AID 1963588). Further: nearly all actives have a fitted effect of over 40% in size. Further: potency means the concentration at half of the fitted maximal effect. The procedure, abridged: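 CHRM1-CHO calcium-flux assay, antagonist mode. Cells were seeded 18 h, dye-loaded 1 h at 37 C and given compound for 5 min at RT, then acetylcholine was added at 50nM. FDSS fluorescence was read 3 min; 15 concentrations, three runs.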

Assay [11] has the same target. The assay can be described thus: Cholinergic receptor muscarinic 1 (CHRM1) small molecule agonists, cell-based qHTS assay (AID 1963589). Further: nearly all actives have a fitted effect of over 35% in size. The procedure, abridged: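 CHO cells stably expressing human CHRM1 were loaded with calcium dye for 1 h at 37 C, then compound was added in agonist mode. Intracellular calcium fluorescence was followed kinetically at 1 s intervals. Fifteen concentrations were tested in three independent runs.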

The nature of assay [12]: cAMP Responsive Elements (CRE) small molecule antagonists, cell-based qHTS assay (AID 1963591; active means well fitted inhibition curve with a large enough effect in the signal ratio in the repeat runs, not every such curve was filed as active; the % refers to the signal ratio; further: potency means the concentration at half of the fitted maximal effect). The procedure, abridged: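 CRE-bla HEK293T cells plated 18 h, then given compound plus NKH477 at 0.25 uM final for 3 h at 37C. Beta-lactamase reporter read with LiveBLAzer B/G FRET substrate after 2 h at room temperature.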
Assay [13] addresses Beta-2 adrenergic receptor (Homo sapiens) (UniProt P07550). Kind of assay: Adrenergic beta2 receptor (ADRB2) small molecule antagonists, cell-based qHTS assay (AID 1963592). Further: series mostly up to about 92 µM; nearly all actives have a fitted effect of over 50% in size. The procedure, abridged: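 Cells (CHO, stable ADRB2 overexpression) incubated 18-20hr at 37C; compounds added from DMSO; agonist mix (1nM isoproterenol, 100uM IBMX, 25uM Ro-20-1724) added; 0.5hr RT; d2-cAMP and anti-cAMP-cryptate added; 1hr RT; 665/615 nm read.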

In assay [14] the target is D(2) dopamine receptor (Homo sapiens) (UniProt P14416). The assay can be described thus: Dopamine D2 receptor (DRD2) small molecule antagonists, cell-based qHTS assay (AID 1963595; active means well fitted inhibition curve with a large enough effect in the signal ratio in the repeat runs, with a control signal flat; the % refers to the signal ratio; further: potency means the concentration at half of the fitted maximal effect). The procedure, abridged: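 HEK293 cells stably expressing DRD2, preincubated with 0.1 mM Ro20-1724 and compounds 10 min, were stimulated with 200 nM NKH477 plus 12 nM quinpirole for 30 min at room temperature; cAMP measured by HTRF (665/620 nm).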

A short description of assay [15]: p53 small molecule agonists, cell-based qHTS assay with rat liver microsomes: qHTS cell viability counter screen (AID 1963580). Further: nearly all actives have a fitted effect of over 45% in size. The procedure, abridged: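 p53RE-bla HCT-116 cells (4,000/well) rested 5 h at 37 C, then given Tox21 compounds in DMSO with rat liver microsomes (0.5 mg/mL final) plus NADPH (0.5 mg/mL final) for 16 h at 37 C. Viability read by CellTiter-Glo luminescence after 30 min at room temperature.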

Assay [16] deals with 5-hydroxytryptamine receptor 2A (Homo sapiens) (UniProt P28223). The assay can be described thus: 5-hydroxytryptamine receptor 2A (HTR2A) small molecule antagonists, cell-based qHTS assay (AID 1963586). Further: nearly all actives have a fitted effect of over 45% in size. Further: potency means the concentration at half of the fitted maximal effect. The procedure, abridged: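 Antagonist-mode intracellular calcium assay: DOI (4 nM) added after 5 min compound pre-incubation at room temperature to dye-loaded HTR2A-CHO cells. Fluorescence followed for 3 min, sampled every second.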

Assay [17] is described as follows: cAMP Responsive Elements (CRE) small molecule agonists, cell-based qHTS assay (AID 1963590). The procedure, abridged: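 CRE-bla HEK 293T cells, 2,000/well in DMEM with 10% dialyzed FBS and 25 mM HEPES, pre-incubated 18 h at 37 C, then exposed to compound 3 h at 37 C. Beta-lactamase reporter read with LiveBLAzer B/G FRET substrate after 2 h at room temperature.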

Assay [18] deals with Beta-2 adrenergic receptor (Homo sapiens) (UniProt P07550). Kind of assay: Adrenergic beta2 receptor (ADRB2) small molecule agonists, cell-based qHTS assay (AID 1963593).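 Further: CHO cells stably overexpressing human ADRB2.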 The procedure, abridged:
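CHO cells stably over-expressing ADRB2 were plated overnight at 37C, then dosed with compounds plus a stimulation mix containing 100uM IBMX and 25uM Ro-20-1724 for 0.5hr at room temperature. cAMP was measured by HTRF competition, 1hr.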

Assay [19] deals with D(2) dopamine receptor (Homo sapiens) (UniProt P14416). Kind of assay: Dopamine D2 receptor (DRD2) small molecule agonists, cell-based qHTS assay (AID 1963594). Further: nearly all actives have a fitted effect of over 35% in size. The procedure, abridged: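 HEK293 cells stably expressing DRD2 were cultured 24 h at 37 C, then given Ro20-1724 (0.1 mM final) and compounds for 10 min at room temperature. NKH477 (200nM) was then added for 30 min. cAMP was read by HTRF.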
On the % scale 0 is the no-effect control and ±100 the full control effect.

KiSS-1 receptor (Homo sapiens), sequence (Q969F8 whole entry, looked up): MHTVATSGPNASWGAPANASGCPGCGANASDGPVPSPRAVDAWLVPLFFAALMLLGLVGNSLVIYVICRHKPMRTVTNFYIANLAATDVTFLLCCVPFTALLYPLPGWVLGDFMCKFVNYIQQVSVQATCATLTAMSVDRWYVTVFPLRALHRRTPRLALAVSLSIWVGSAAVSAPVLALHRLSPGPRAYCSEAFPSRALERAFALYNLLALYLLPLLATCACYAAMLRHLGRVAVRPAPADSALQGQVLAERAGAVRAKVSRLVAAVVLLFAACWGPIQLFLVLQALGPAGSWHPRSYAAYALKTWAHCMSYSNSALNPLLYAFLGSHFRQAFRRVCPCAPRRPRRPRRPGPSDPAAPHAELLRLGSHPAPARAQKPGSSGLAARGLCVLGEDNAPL
D(2) dopamine receptor (Homo sapiens), sequence (P14416 whole entry, looked up): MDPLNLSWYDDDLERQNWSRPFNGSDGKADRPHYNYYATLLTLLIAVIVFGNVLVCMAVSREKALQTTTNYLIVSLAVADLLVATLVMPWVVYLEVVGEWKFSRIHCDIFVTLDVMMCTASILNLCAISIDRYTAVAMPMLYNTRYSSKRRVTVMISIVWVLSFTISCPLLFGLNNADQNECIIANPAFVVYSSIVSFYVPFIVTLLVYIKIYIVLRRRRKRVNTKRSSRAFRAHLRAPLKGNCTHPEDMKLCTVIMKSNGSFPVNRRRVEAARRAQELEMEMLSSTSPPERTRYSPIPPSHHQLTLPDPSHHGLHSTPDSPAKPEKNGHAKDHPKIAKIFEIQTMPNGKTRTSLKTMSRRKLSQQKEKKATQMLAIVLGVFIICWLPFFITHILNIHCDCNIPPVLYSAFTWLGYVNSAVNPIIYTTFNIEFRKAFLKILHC
5-hydroxytryptamine receptor 2A (Homo sapiens), sequence (P28223 whole entry, looked up): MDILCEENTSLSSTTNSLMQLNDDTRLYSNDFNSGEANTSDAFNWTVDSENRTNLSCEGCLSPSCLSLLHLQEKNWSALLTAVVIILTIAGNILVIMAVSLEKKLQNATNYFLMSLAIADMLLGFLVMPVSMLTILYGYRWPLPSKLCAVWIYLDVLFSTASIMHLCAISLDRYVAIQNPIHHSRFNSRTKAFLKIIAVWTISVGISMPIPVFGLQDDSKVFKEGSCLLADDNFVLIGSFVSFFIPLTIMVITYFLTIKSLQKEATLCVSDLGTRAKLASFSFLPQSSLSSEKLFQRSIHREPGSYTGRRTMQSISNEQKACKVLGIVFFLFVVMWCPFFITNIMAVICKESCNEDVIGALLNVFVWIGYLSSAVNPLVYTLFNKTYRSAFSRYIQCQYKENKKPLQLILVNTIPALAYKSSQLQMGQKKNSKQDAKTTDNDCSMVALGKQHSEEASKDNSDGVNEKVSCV
Beta-2 adrenergic receptor (Homo sapiens), sequence (P07550 whole entry, looked up): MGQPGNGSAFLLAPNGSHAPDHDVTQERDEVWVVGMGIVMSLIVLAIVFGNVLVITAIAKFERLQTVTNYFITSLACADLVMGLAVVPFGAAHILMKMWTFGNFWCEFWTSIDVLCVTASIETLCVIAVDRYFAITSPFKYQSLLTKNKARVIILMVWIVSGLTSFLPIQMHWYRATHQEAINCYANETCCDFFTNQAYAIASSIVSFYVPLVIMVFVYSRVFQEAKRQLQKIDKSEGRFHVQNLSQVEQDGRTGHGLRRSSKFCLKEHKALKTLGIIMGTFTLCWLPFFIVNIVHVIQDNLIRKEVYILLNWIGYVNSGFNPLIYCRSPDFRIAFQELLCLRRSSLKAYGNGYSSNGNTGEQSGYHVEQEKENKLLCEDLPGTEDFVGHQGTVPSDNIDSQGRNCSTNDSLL
Gonadotropin-releasing hormone receptor (Homo sapiens), sequence (P30968 whole entry, looked up): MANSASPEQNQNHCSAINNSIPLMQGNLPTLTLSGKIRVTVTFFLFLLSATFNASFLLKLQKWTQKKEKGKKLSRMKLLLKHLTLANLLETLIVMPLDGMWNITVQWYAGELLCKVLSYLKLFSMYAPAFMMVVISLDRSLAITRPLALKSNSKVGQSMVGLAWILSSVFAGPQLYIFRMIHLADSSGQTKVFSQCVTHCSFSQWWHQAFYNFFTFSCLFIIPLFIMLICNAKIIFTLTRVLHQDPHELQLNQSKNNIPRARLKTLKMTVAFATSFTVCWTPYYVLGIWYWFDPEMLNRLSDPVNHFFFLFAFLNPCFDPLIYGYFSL
Muscarinic acetylcholine receptor M1 (Homo sapiens), sequence (P11229 whole entry, looked up): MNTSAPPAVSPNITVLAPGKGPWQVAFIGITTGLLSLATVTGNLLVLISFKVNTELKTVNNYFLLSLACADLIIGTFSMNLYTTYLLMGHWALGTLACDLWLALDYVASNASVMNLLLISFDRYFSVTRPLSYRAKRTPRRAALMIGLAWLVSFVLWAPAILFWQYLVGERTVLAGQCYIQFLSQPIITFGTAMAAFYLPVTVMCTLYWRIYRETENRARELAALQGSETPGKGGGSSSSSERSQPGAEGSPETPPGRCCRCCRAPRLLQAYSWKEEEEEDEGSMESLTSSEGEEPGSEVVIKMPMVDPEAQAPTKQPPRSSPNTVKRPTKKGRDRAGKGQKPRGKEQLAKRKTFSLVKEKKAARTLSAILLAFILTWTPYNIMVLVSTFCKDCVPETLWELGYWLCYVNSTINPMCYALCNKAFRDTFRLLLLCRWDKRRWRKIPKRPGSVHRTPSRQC

With `Cc1ccc(O)c2ncccc12`, the Potency result in assay [1], in assay [2], in assay [3], in assay [4], in assay [5] and in assay [6] was “inactive” each time. Besides, the Potency entry in assay [7], in [8], in assay [9], in [10], in assay [11] and in assay [13] was “inactive” in each case. Also, the Potency entry in assay [14] was “inactive”. Also, the Potency in [12] is 13.3 µM (active).

Turning to `Nc1ccc(N=Nc2ccccc2)c(N)c1`, the Potency result in [1], in assay [2], in assay [3], in assay [4], in [5] and in assay [6] was “inactive” each time. In addition, the Potency entry in [15], in assay [7], in [8], in assay [11], in [17] and in assay [12] was “inactive” throughout. The Potency in assay [16] is 1.64 µM (active); in assay [10], 23.2 µM (active).

`Nc1cccc([N+](=O)[O-])c1`: the Potency entry in assay [1], in assay [2], in assay [3], in assay [4], in assay [5] and in assay [15] was “inactive” in each case. For the same compound, the Potency result in [7], in assay [8], in assay [16], in [9], in [12] and in [13] was “inactive” in each case. The Potency result in assay [18], in assay [19] and in [14] was “inactive” throughout. The Potency in assay [10] was 0.13 µM (active).

For `CCCCCCCCCc1ccc(OCCOCCO)cc1`, the Potency in assay [1] is 13 µM (active); in [16] it was 5.58 µM (active); in [9], 20.5 µM (active); in assay [14], 25.6 µM (active). For the same compound, the Potency result in [2], in assay [3], in assay [4], in [5], in [6] and in assay [15] was “inactive” throughout. The Potency entry in assay [7], in assay [11], in assay [13] and in [19] was “inactive” each time.

For the compound `O=CC=C(c1ccccc1)c1ccccc1`, the Potency result in assay [1], in assay [2], in assay [3], in assay [4], in assay [5] and in assay [15] was “inactive” in each case. In addition, the Potency entry in assay [7], in assay [9], in assay [10], in assay [11], in assay [13] and in assay [18] was “inactive” each time. For the same compound, the Potency result in assay [19] was “inactive”. Also, in assay [16], the Potency was 42.4 µM (active).

Turning to `O=C(O)CN(CCN(CC(=O)O)CC(=O)O)CC(=O)O`, the activity change in assay [1] was 0.111% [at 2.04 µM, active compounds read high]. In addition, the activation was -1.01% [at 2.72 µM] in assay [2]; 0.597% [at 2.04 µM] in [3]; -9.46% [at 2.33 µM] in assay [4]; -7.74% [at 2.33 µM] in assay [5]; -0.659% [at 2.65 µM] in assay [9]; -0.34% [at 2.72 µM] in [11]. In addition, the activation in assay [17] was 0.14% [at 3.27 µM]; in assay [18] it was 11.4% [at 3.27 µM]; in [19], 2.74% [at 3.27 µM]. Further, the activity change, negative = cytotoxicity is -15.2% [at 2.33 µM] in assay [6] and 1.99% [at 2.33 µM] in assay [7]. Moreover, in assay [16], the activity, negative = inhibition is -0.852% [at 2.12 µM]. Further, the values for the activity change, negative = inhibition in [12] and in assay [13] were 1.65% [at 3.27 µM] and 4.71% [at 3.27 µM], respectively.

Regarding `O=C(O)O`, the activity change in assay [1] was 1.69% [at 5.22 µM, active compounds read high]. The activation in assay [2] was 0.0823% [at 6.97 µM]; in [3], -0.66% [at 5.23 µM]; in assay [4] it was -14.9% [at 5.99 µM]; in assay [5] it was -6.42% [at 5.99 µM]; in assay [8] it was -4.58% [at 5.99 µM]; in assay [17], 2.15% [at 8.39 µM]. The activation in assay [19] was -1.72% [at 8.39 µM]. The results for the activity change, negative = cytotoxicity in assay [6] and in assay [7] were -18.2% [at 5.99 µM] and 11.6% [at 5.99 µM], respectively. Moreover, the activity, negative = inhibition was 11.9% [at 5.62 µM] in [16] and -13.8% [at 5.58 µM] in [10]. In addition, the values for the activity change, negative = inhibition in [12], in [13] and in assay [14] were -6.17% [at 8.39 µM], -4.62% [at 8.39 µM] and 0.0808% [at 8.38 µM], respectively.

`CCCCCCCC/C=C\CCCCCCCC(=O)N(CCO)CCO`: the Potency result in assay [1], in [2], in [3], in assay [4], in [5] and in assay [6] was “inactive” each time. Also, the Potency result in [7], in assay [16], in assay [9], in [10], in assay [11] and in assay [17] was “inactive” throughout. Moreover, the Potency result in [12], in assay [13], in assay [18], in [19] and in [14] was “inactive” each time.
